{"source": "PubChem BioAssay AID1851", "about": "(National Center for Advancing Translational Sciences (NCATS), 2009)", "note": "About 5,800 (36%) of roughly 16,000 compounds were called active. Inconclusive results (about 23%) are left out. This is one part of the list. Values without a mark were called inactive. Calls come from the whole dose curve; as a rule, active = well fitted curve in the direction sought with a large enough effect; inconclusive = small, poorly fitted or top-dose-only effect, or effect the other way; inactive = no such curve, though single readings can be large or run the other way. % is set by controls: 0 for no effect and ±100 for the full control effect.", "data": [{"target": "Cytochrome P450 2C19 (Homo sapiens) (UniProt P33261)", "sequence (P33261 whole entry, looked up)": "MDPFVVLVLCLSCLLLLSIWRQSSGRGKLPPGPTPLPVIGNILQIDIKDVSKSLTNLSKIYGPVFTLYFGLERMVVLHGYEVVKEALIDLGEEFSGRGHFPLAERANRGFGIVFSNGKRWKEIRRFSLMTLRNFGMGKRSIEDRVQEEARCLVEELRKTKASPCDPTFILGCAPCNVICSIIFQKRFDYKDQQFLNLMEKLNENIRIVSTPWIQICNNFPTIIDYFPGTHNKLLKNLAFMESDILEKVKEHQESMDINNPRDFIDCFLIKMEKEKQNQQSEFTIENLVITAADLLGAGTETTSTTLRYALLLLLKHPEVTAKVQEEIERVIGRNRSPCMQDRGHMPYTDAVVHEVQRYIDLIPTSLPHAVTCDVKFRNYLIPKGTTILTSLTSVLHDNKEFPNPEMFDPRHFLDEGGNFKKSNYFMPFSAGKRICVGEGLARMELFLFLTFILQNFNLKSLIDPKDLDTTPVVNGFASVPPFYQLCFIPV", "assay": "Cytochrome panel assay with activity outcomes", "settings": "recombinant CYP, pro-luciferin dealkylation, luminescence, p450-cyp2c19; series mostly up to 57.1 µM; activity, negative = inhibition: at the top concentration", "values": [{"smiles": "O=C(C[C@@H](c1ccccc1)N1CCCCC1)c1ccccc1", "AC50": "2.51 µM (active)"}, {"smiles": "O=c1cc(CN2CCN(c3ccc(F)cc3)CC2)c2cc3c(cc2o1)CCCC3", "activity, negative = inhibition": "-27.2%"}, {"smiles": "N=C(N)SCc1nc(-c2ccc(Cl)cc2)no1", "AC50": "1 µM (active)"}, {"smiles": "N#Cc1cc(N)ccc1Sc1ccc(Cl)cc1", "AC50": "3.16 µM (active)"}, {"smiles": "COc1cnc(SCc2ccc(Cl)cc2)nc1Cl", "AC50": "1.58 µM (active)"}, {"smiles": "CCOC(=O)CSc1cc(=O)n(C)c2cc(Cl)ccc12", "AC50": "4.47 µM (active)"}, {"smiles": "O=C(CC1C(=O)NCCN1C(=S)Nc1ccccc1)Nc1ccc2c(c1)OCCO2", "note": "(stereo not drawn)", "AC50": "11.2 µM (active)"}, {"smiles": "CCOC(=O)CCN1C(=O)[C@H]2[C@H]3[C@H](O)[C@H](O)C/C(=N/OC[C@@H](O)COCc4ccco4)[C@@H]3CC[C@@H]2C1=O", "activity, negative = inhibition": "40.5% [at 11.4 µM]"}, {"smiles": "CC(=O)OC[C@@H]1O[C@@H](O/N=C2/C[C@@H](O)[C@@H](O)[C@@H]3[C@@H]4C(=O)N(C(C)(C)C)C(=O)[C@H]4CC[C@@H]23)[C@H](OC(C)=O)[C@H](OC(C)=O)[C@@H]1OC(C)=O", "activity, negative = inhibition": "11.3% [at 11.4 µM]"}, {"smiles": "CCOc1ccc2c(c1)nc(SCC(=O)c1ccc(Br)s1)n2C", "AC50": "0.708 µM (active)"}, {"smiles": "O=C(c1cc(C(F)(F)F)cc(C(F)(F)F)c1)N1CCC2(CCN(Cc3ccccc3)CC2)CC1", "activity, negative = inhibition": "3.98%"}, {"smiles": "O=C(Cc1ccccc1)N/N=C/c1cc(Br)c(Br)o1", "AC50": "8.91 µM (active)"}, {"smiles": "C=CCNC(=O)C1CCN(S(=O)(=O)CC)CC1", "activity, negative = inhibition": "-20.8%"}, {"smiles": "Nc1ncnc2c1c(-c1ccc(Oc3ccccc3)cc1)cn2C1CCCC1", "AC50": "25.1 µM (active)"}, {"smiles": "CCNc1ncc2nc(-c3ccccc3)c(=O)n(C)c2n1", "activity, negative = inhibition": "-12.8%"}, {"smiles": "CCC(=O)Nc1cccc(NC(=O)CSc2nnnn2Cc2ccccc2)c1", "AC50": "10 µM (active)"}, {"smiles": "CCn1c2ccccc2c2nnc(NCCCO)nc21", "activity, negative = inhibition": "5.92% [at 11.4 µM]"}, {"smiles": "CCOC(=O)C1CCN(c2c(NCc3ccc(C(=O)NCCC(C)C)cc3)c(=O)c2=O)CC1", "AC50": "3.16 µM (active)"}, {"smiles": "Cc1ccc(C(=O)C(OC(=O)CCC(=O)Nc2cccc(C)c2)c2ccccc2)cc1", "note": "(stereo not drawn)", "AC50": "11.2 µM (active)"}, {"smiles": "COCC(=O)N/N=C/c1ccc(Sc2nc3ccccc3s2)o1", "AC50": "14.1 µM (active)"}, {"smiles": "N#Cc1cccc(-c2nc(Nc3ccccc3)c3ccccc3n2)c1", "activity, negative = inhibition": "15.4%"}, {"smiles": "O=C(N/N=C/c1cccc(OC2CSC2)c1)c1ccccc1O", "activity, negative = inhibition": "-12.9%"}, {"smiles": "CCN(CC)S(=O)(=O)c1cccc(C(=O)N[C@H](C(=O)OCC(=O)NC(=O)NC)C(C)C)c1", "AC50": "7.94 µM (active)"}, {"smiles": "O=C(O)c1ccccc1-c1ccccc1C(=O)Nc1ccc2c(c1)[nH]c(=O)c1ccccc12", "activity, negative = inhibition": "-24.7% [at 11.4 µM]"}, {"smiles": "COCCCNC(=O)CN(c1ccc(OC)cc1)S(=O)(=O)c1ccc(NC(C)=O)cc1", "AC50": "15.8 µM (active)"}, {"smiles": "N#Cc1cccc(-c2cncnc2NCc2ccccc2)c1", "AC50": "7.94 µM (active)"}, {"smiles": "COc1ccc(C(=O)NNC(=O)Cc2ccc(-c3ccccc3)cc2)cc1OC", "activity, negative = inhibition": "-4.13%"}, {"smiles": "COc1ccccc1-c1ccc2ncnc(N(C)C)c2c1", "AC50": "0.501 µM (active)"}, {"smiles": "CCc1ccc(NC(=O)CSc2nc3cc(C(=O)OC)ccc3c(=O)n2Cc2ccco2)cc1", "activity, negative = inhibition": "-53%"}, {"smiles": "CCOC(=O)c1[nH]c2cc(OC)c(OC)cc2c1NC(=O)c1nonc1C", "AC50": "inactive"}, {"smiles": "Cn1c(=O)c(-c2cccc(Cl)c2)nc2cncnc21", "activity, negative = inhibition": "-41.4%"}, {"smiles": "COc1ccccc1CN1CCCC2(CCN(C(=O)c3cccn3C)CC2)C1", "activity, negative = inhibition": "2.62%"}, {"smiles": "COc1ccc(NC(=O)N2CCC3(CC2)CCN(C(=O)c2csnn2)CC3)cc1", "activity, negative = inhibition": "6.58%"}, {"smiles": "C[C@@H](C(=O)Nc1ccc2ccccc2c1)[C@H]1C[C@]1(C)[C@H](NS(=O)(=O)c1ccc2ccccc2c1)c1ccccc1", "AC50": "0.251 µM (active)"}, {"smiles": "Cc1cc(N)n(-c2ccc3ccccc3c2)n1", "AC50": "25.1 µM (active)"}, {"smiles": "COC(=O)C/C=C\\[C@@H](C)[C@@H]1C=C[C@H](OC(C)=O)[C@H](COC(C)=O)O1", "activity, negative = inhibition": "16.3% [at 11.4 µM]"}, {"smiles": "CC(C)CCNC(=O)C12CN(Cc3ccccc3)CC1C(c1cccc([N+](=O)[O-])c1)=NO2", "note": "(stereo not drawn)", "AC50": "3.55 µM (active)"}, {"smiles": "CC(=O)NCCC(=O)Nc1sc2c(c1-c1nc3ccccc3[nH]1)CCCC2", "AC50": "14.1 µM (active)"}, {"smiles": "CCc1ccc(N(C(=O)c2snc(C(N)=O)c2N)C(C(=O)NCCC(C)C)c2c[nH]c3ccccc23)cc1", "note": "(stereo not drawn)", "AC50": "2.24 µM (active)"}, {"smiles": "Cc1cc(C)cc(Oc2nn[nH]n2)c1", "activity, negative = inhibition": "-23%"}, {"smiles": "CCCCn1c(SCc2c(C)noc2C)nc2cc(S(N)(=O)=O)ccc21", "AC50": "14.1 µM (active)"}, {"smiles": "CCn1c(SCC(=O)c2ccc(OC)cc2)nnc1C1CC1", "AC50": "11.2 µM (active)"}, {"smiles": "O=C1c2ccccc2C(=O)N1CC1c2ccccc2CCN1S(=O)(=O)c1ccccc1", "note": "(stereo not drawn)", "AC50": "2 µM (active)"}, {"smiles": "CCCC[C@@H]1C[C@H]1C(NC(=O)Cc1ccccc1)c1ccc(Cl)cc1", "note": "(stereo partly drawn)", "AC50": "0.0501 µM (active)"}, {"smiles": "COC(=O)[C@@]1(Cc2ccccc2)[C@H]2c3cc(C(=O)N4CCCC4)n(Cc4cccc5ccccc45)c3C[C@H]2CN1C(=O)c1ccccc1", "AC50": "2.51 µM (active)"}, {"smiles": "OCCN(CCO)c1ncnc2nc[nH]c12", "activity, negative = inhibition": "-23.9% [at 11.4 µM]"}, {"smiles": "C=CCc1cc(C=O)cc(OC)c1OCc1ccc(Cl)cc1", "AC50": "0.794 µM (active)"}, {"smiles": "COC(=O)[C@@]1(Cc2ccccc2)[C@H]2c3cc(C(=O)N4CCCC4)n(Cc4ccsc4Br)c3C[C@H]2CN1C(=O)c1ccccc1", "AC50": "2.51 µM (active)"}]}]}
